# Measured values from PubChem BioAssay AID1159580 (chemical genetic matrix, 2015).
# Where “and” joins values, the source holds several entries; their conditions need not be identical. Identical values can stand only once. The whole screen tested about 5,500 compounds, of which about 2,000 (36%) were called active. Roughly 18% stayed inconclusive and do not appear here. This is one part of the list. Values without a mark were called inactive. No stated cut-off is given here; in the data, active means normalized growth mostly below about 0.91 (no sharp cut-off); inconclusive means no clear call, values can overlap the other calls; inactive means mostly above about 0.92.
# Experiment: chemical genetic growth profiling, strain panel (AID 1159580);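 further: tested at 20 µM; growth read once vehicle control cultures reached saturation at 30 °C; 1 = growth at the plate median or of vehicle wells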
# Conditions: S. cerevisiae deletion strains, growth OD
smiles,measurement,setting,value
C[n+]1cc2c3c(ccc2c2ccc4cc5c(cc4c21)OCO5)OCO3,normalized growth,"locus YJR043C, strain POL32, stronger effect = lower value",0.0783 (active)
same,normalized growth,"locus YJR066W, strain TOR1, stronger effect = lower value",0.931
same,normalized growth,"locus YJR075W, strain HOC1, stronger effect = lower value",0.0715 (active) and 0.0688 (active)
same,normalized growth,"locus YKL009W, strain mrt4, stronger effect = lower value",0.922
same,normalized growth,"locus YKL068W, stronger effect = lower value",0.964
same,normalized growth,"locus YKL085W, strain MDH1 (second series), stronger effect = lower value",0.921 (active)
same,normalized growth,"locus YKL085W, strain MDH1, stronger effect = lower value",0.921 (active)
same,normalized growth,"locus YKL160W, strain elf1, stronger effect = lower value",0.548 (active)
same,normalized growth,"locus YKL190W, strain CNB1, stronger effect = lower value",0.0545 (active)
same,normalized growth,"locus YKR001C, strain vps1, stronger effect = lower value",0.0723 (active)
same,normalized growth,"locus YKR026C, strain gcn3, stronger effect = lower value",0.843 (active)
same,normalized growth,"locus YKR091W, strain srl3, stronger effect = lower value",0.914 (active)
same,normalized growth,"locus YLL001W, strain dnm1, stronger effect = lower value",0.639 (active)
same,normalized growth,"locus YLL026W, stronger effect = lower value",0.549 (active)
same,normalized growth,"locus YLL041C, strain sdh2, stronger effect = lower value",0.778 (active)
same,normalized growth,"locus YLR027C, strain aat2, stronger effect = lower value",0.379 (active)
same,normalized growth,"locus YLR039C, strain RIC1, stronger effect = lower value",0.101 (active)
same,normalized growth,"locus YLR058C, strain SHM2, stronger effect = lower value",0.0596 (active)
same,normalized growth,"locus YLR102C, strain apc9, stronger effect = lower value",0.0679 (active)
same,normalized growth,"locus YLR113W, strain HOG1, stronger effect = lower value",0.951
same,normalized growth,"locus YLR221C, strain rsa3, stronger effect = lower value",0.562 (active)
same,normalized growth,"locus YLR258W, strain gsy2, stronger effect = lower value",0.502 (active)
same,normalized growth,"locus YLR262C, strain YPT6 (second series), stronger effect = lower value",0.827 (active)
same,normalized growth,"locus YLR262C, strain YPT6, stronger effect = lower value",0.123 (active)
same,normalized growth,"locus YLR268W, strain sec22, stronger effect = lower value",0.0776 (active)
same,normalized growth,"locus YLR320W, strain mms22, stronger effect = lower value",0.375 (active)
same,normalized growth,"locus YLR330W, strain CHS5, stronger effect = lower value",0.0586 (active)
same,normalized growth,"locus YLR342W, strain FKS1 (second series), stronger effect = lower value",0.0743 (active)
same,normalized growth,"locus YLR342W, strain FKS1, stronger effect = lower value",0.349 (active)
same,normalized growth,"locus YLR357W, strain rsc2, stronger effect = lower value",0.844 (active)
same,normalized growth,"locus YLR370C, strain arc18, stronger effect = lower value",0.762 (active)
same,normalized growth,"locus YLR371W, strain rom2, stronger effect = lower value",0.0708 (active)
same,normalized growth,"locus YLR384C, strain iki3, stronger effect = lower value",0.97
same,normalized growth,"locus YLR418C, strain cdc73, stronger effect = lower value",0.107 (active)
same,normalized growth,"locus YML016C, strain PPZ1, stronger effect = lower value",0.0598 (active)
same,normalized growth,"locus YML032C, strain rad52, stronger effect = lower value",0.0764 (active)
same,normalized growth,"locus YML120C, strain ndi1, stronger effect = lower value",0.582 (active)
same,normalized growth,"locus YML124C, strain tub3, stronger effect = lower value",0.0684 (active)
same,normalized growth,"locus YMR058W, strain fet3, stronger effect = lower value",0.592 (active)
same,normalized growth,"locus YMR078C, strain ctf18, stronger effect = lower value",0.0819 (active)
same,normalized growth,"locus YMR125W, strain sto1, stronger effect = lower value",0.462 (active)
same,normalized growth,"locus YMR129W, stronger effect = lower value",0.779 (active)
same,normalized growth,"locus YMR205C, strain PFK2, stronger effect = lower value",0.273 (active)
same,normalized growth,"locus YMR223W, strain ubp8, stronger effect = lower value",0.077 (active)
same,normalized growth,"locus YMR231W, strain pep5, stronger effect = lower value",0.991
same,normalized growth,"locus YMR307W, strain GAS1, stronger effect = lower value",0.145 (active) and 0.0622 (active)
same,normalized growth,"locus YNL067W, strain RPL9B, stronger effect = lower value",0.0573 (active)
same,normalized growth,"locus YNL071W, strain lat1, stronger effect = lower value",0.0942 (active)
same,normalized growth,"locus YNL175C, strain NOP13, stronger effect = lower value",0.0763 (active)
same,normalized growth,"locus YNL183C, strain NPR1, stronger effect = lower value",0.923
same,normalized growth,"locus YNL197C, strain WHI3, stronger effect = lower value",0.0898 (active)
same,normalized growth,"locus YNL209W, strain ssb2, stronger effect = lower value",0.623 (active)
same,normalized growth,"locus YNL224C, strain SQS1, stronger effect = lower value",0.0906 (active)
same,normalized growth,"locus YNL233W, strain BNI4, stronger effect = lower value",0.0657 (active)
same,normalized growth,"locus YNL248C, strain rpa49, stronger effect = lower value",0.688 (active)
same,normalized growth,"locus YNL250W, strain rad50, stronger effect = lower value",0.839 (active)
same,normalized growth,"locus YNL271C, strain bni1, stronger effect = lower value",0.92
same,normalized growth,"locus YNL298W, strain CLA4, stronger effect = lower value",0.951
same,normalized growth,"locus YNL307C, strain MCK1, stronger effect = lower value",0.0755 (active)
same,normalized growth,"locus YNL322C, strain KRE1 (second series), stronger effect = lower value",1
same,normalized growth,"locus YNL322C, strain KRE1, stronger effect = lower value",0.0622 (active)
same,normalized growth,"locus YNR049C, strain mso1, stronger effect = lower value",0.964
same,normalized growth,"locus YNR052C, strain pop2, stronger effect = lower value",0.085 (active)
same,normalized growth,"locus YOL006C, strain TOP1, stronger effect = lower value",0.135 (active)
same,normalized growth,"locus YOL012C, strain htz1",0.232
same,normalized growth,"locus YOL147C, strain pex11, stronger effect = lower value",0.0667 (active)
same,normalized growth,"locus YOR001W, strain rrp6, stronger effect = lower value",0.823 (active)
same,normalized growth,"locus YOR061W, strain CKA2, stronger effect = lower value",0.0586 (active)
same,normalized growth,"locus YOR069W, strain VPS5, stronger effect = lower value",0.0593 (active)
same,normalized growth,"locus YOR070C, strain gyp1, stronger effect = lower value",0.413 (active)
same,normalized growth,"locus YOR080W, strain dia2, stronger effect = lower value",0.825 (active)
same,normalized growth,"locus YOR083W, strain WHI5 (second series), stronger effect = lower value",0.0851 (active)
same,normalized growth,"locus YOR083W, strain WHI5, stronger effect = lower value",0.475 (active)
same,normalized growth,"locus YOR106W, strain vam3, stronger effect = lower value",0.315 (active)
same,normalized growth,"locus YOR136W, strain idh2, stronger effect = lower value",0.0832 (active)
same,normalized growth,"locus YOR144C, strain elg1, stronger effect = lower value",0.0651 (active)
same,normalized growth,"locus YOR184W, strain ser1, stronger effect = lower value",0.0766 (active)
same,normalized growth,"locus YOR231W, strain MKK1, stronger effect = lower value",0.96
same,normalized growth,"locus YOR265W, strain rbl2, stronger effect = lower value",0.5 (active)
same,normalized growth,"locus YOR270C, strain vph1, stronger effect = lower value",0.38 (active)
same,normalized growth,"locus YOR290C, strain snf2, stronger effect = lower value",0.412 (active)
same,normalized growth,"locus YOR316C, strain cot1, stronger effect = lower value",0.0661 (active)
same,normalized growth,"locus YPL051W, strain arl3, stronger effect = lower value",0.512 (active)
same,normalized growth,"locus YPL055C, strain LGE1, stronger effect = lower value",0.0742 (active) and 0.092 (active)
same,normalized growth,"locus YPL078C, strain atp4, stronger effect = lower value",0.538 (active)
same,normalized growth,"locus YPL106C, strain sse1, stronger effect = lower value",0.741 (active)
same,normalized growth,"locus YPL240C, strain hsp82, stronger effect = lower value",0.58 (active)
same,normalized growth,"locus YPL256C, strain CLN2, stronger effect = lower value",0.969
same,normalized growth,"locus YPR119W, strain clb2, stronger effect = lower value",0.07 (active)
same,normalized growth,"locus YPR141C, strain kar3, stronger effect = lower value",0.971
same,normalized growth,"locus YPR163C, strain tif3, stronger effect = lower value",0.0761 (active)
same,normalized growth,"locus YPR167C, strain met16, stronger effect = lower value",0.0704 (active)
same,normalized growth,"strain wtn01, stronger effect = lower value",0.067 (active)
